Our source for the outcome and AC50 values is PubChem BioAssay (EPA / NIEHS).

The AC50 is the midpoint of the concentration-response curve, whichever way the signal moves.

The source made the active and inactive calls. Rule for the calls: active = hit-call score of the fitted dose curve at least 0.9, where 1 is the maximum; inactive = score below 0.9.

Chain of E-selectin (Homo sapiens) (P16581 whole entry, looked up): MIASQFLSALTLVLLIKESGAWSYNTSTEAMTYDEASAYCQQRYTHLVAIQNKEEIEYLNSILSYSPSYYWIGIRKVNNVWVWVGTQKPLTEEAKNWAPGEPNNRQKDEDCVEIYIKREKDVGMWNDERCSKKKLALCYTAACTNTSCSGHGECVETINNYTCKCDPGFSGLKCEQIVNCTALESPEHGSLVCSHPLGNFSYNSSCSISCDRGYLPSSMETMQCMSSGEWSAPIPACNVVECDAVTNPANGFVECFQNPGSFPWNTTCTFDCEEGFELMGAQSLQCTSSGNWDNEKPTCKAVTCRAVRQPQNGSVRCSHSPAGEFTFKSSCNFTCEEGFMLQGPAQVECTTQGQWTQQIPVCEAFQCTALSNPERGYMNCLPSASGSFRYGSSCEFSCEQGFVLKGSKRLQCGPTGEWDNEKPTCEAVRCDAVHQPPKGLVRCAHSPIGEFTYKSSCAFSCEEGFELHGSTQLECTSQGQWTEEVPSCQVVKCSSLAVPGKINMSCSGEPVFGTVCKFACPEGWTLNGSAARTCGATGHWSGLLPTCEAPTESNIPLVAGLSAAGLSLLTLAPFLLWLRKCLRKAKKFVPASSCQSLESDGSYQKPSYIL

Read-out in the first assay: E-selectin (Homo sapiens) (UniProt P16581)
The experiment in a line: BSK_3C_Eselectin: BioMAP Diversity Plus: 3C Assay for Eselectin Biomarker Activity (AID 2283015).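 For outcome: cell surface E-selectin protein quantified by ELISA 24 h after dosing.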 As to conditions: primary human endothelial cells (HUVEC); actives raise or lower the signal. A digest of the protocol: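 Human vascular endothelium from umbilical vein is exposed to test chemicals for 24 h. E-selectin levels are read by ELISA and compared with DMSO controls.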
Take `CN(C)C(=O)NC1(c2ccccc2)CCN(CCC[C@]2(c3ccc(Cl)c(Cl)c3)CCCN(C(=O)c3ccccc3)C2)CC1`: the result was inactive.

As for `CCCCOC(=O)CCCCC(=O)OCCCC`, the outcome was inactive.

With `C=CCCCCCCCCCCCC`, the outcome was inactive.

For the compound `Nc1nc(Cl)nc2c1ncn2[C@H]1C[C@H](O)[C@@H](CO)O1`, the result was inactive.

As to `Cc1ccc(C(C)(C)C)c(O)c1`, the AC50 was 34.5 µM (active).

`Oc1ccccc1O`: the AC50 is 1.73 µM (active).

Consider `CCCCC(CC)COC(=O)CCCCCCCC(=O)OCC(CC)CCCC` (stereo unspecified), for which the outcome was inactive.

Turning to `CC(=O)[C@@]1(O)CC[C@H]2[C@@H]3CCC4=CC(=O)CC[C@]4(C)[C@H]3CC[C@@]21C`, the result was inactive.

In the case of `CCCCCCCCCCCCCCOS(=O)(=O)O`, the outcome was inactive.

On to `O=C(O)c1cccnc1`, for which the result was inactive.

With `Nc1nc(=S)c2[nH]cnc2[nH]1`, the outcome was inactive.

Consider `CCN(CC)CCOc1ccc(C(=C(Cl)c2ccccc2)c2ccccc2)cc1`, for which the AC50 is 14.3 µM (active).

Regarding `CCCCc1nc2cccnc2n1Cc1ccc(-c2ccccc2-c2nnn[nH]2)cc1`, the outcome was inactive.

As for `CC(C)c1cccc(C(C)C)c1`, the result was inactive.

With `O=C1O[C@H]([C@H](O)CO)C(O)=C1O`, the outcome was inactive.

On to `O=[Si]=O`, for which the outcome was inactive.

For `CC(=O)O`, the outcome was inactive.

`CS(=O)(=O)c1ccc([C@@H](C[C@H]2CCC(=O)C2)C(=O)Nc2cnccn2)cc1Cl`: the result was inactive.

As for `CC(C)(O)c1ccc(CNC(=O)c2cccnc2Oc2ccc(F)cc2)cc1`, the result was inactive.

As for `O=NO`, the result was inactive.

With `CC(=O)O[C@]1(C(C)=O)CC[C@H]2[C@@H]3C=C(Cl)C4=CC(=O)[C@@H]5C[C@@H]5[C@]4(C)[C@H]3CC[C@@]21C`, the result was inactive.

For the compound `CCCCC(CC)CO` (stereo unspecified), the result was inactive.

With `COc1ccc(OC(F)(F)F)cc1CN[C@H]1CCCN[C@H]1c1ccccc1`, the AC50 was 9.58 µM (active).

Regarding `CCc1nc(N)nc(N)c1-c1ccc(Cl)cc1`, the outcome was inactive.

On to `O=C1CCCCC1`, for which the result was inactive.

For `O=C(O)CN(CC(=O)O)CC(=O)O`, the outcome was inactive.

In the case of `CC(=O)OC1CC(C)OC(C)O1` (stereo unspecified), the outcome was inactive.

With `COC(=O)[C@H]1[C@H]2C[C@@H]3c4[nH]c5cc(OC)ccc5c4CCN3C[C@H]2C[C@@H](OC(=O)c2cc(OC)c(OC)c(OC)c2)[C@@H]1OC`, the AC50 is 16.9 µM (active).

As for `CCCC[C@H]1CN(CC2CCOCC2)C(=O)OC12CCN(C1(C)CCN(C(=O)c3c(C)ncnc3C)CC1)CC2`, the outcome was inactive.

Read-out in a further assay: Interleukin-1 alpha (IL1a), IL1A (gene 3552)
The experiment in a line: BSK_BE3C_IL1a: BioMAP Diversity Plus: BE3C Assay for Interleukin-1 alpha (IL1a) Biomarker Activity (AID 2283016). As to conditions: primary human bronchial epithelial cells; actives raise or lower the signal. A digest of the protocol:
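IL-1a measured by ELISA after 24 h treatment of human primary bronchial epithelial cells, with gain or loss of signal fitted versus DMSO. Parallel cultures stained with SRB gauge overt cytotoxicity.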
For the compound `CN(C)C(=O)NC1(c2ccccc2)CCN(CCC[C@]2(c3ccc(Cl)c(Cl)c3)CCCN(C(=O)c3ccccc3)C2)CC1`, the outcome was inactive.

With `CCCCOC(=O)CCCCC(=O)OCCCC`, the result was inactive.

Take `C=CCCCCCCCCCCCC`: the result was inactive.

As for `Nc1nc(Cl)nc2c1ncn2[C@H]1C[C@H](O)[C@@H](CO)O1`, the outcome was inactive.

As for `Cc1ccc(C(C)(C)C)c(O)c1`, the outcome was inactive.

`Oc1ccccc1O`: the result was inactive.

On to `CCCCC(CC)COC(=O)CCCCCCCC(=O)OCC(CC)CCCC` (stereo unspecified), for which the result was inactive.

With `CC(=O)[C@@]1(O)CC[C@H]2[C@@H]3CCC4=CC(=O)CC[C@]4(C)[C@H]3CC[C@@]21C`, the outcome was inactive.

With `CCCCCCCCCCCCCCOS(=O)(=O)O`, the AC50 was 28.1 µM (active).

`O=C(O)c1cccnc1`: the outcome was inactive.

Consider `Nc1nc(=S)c2[nH]cnc2[nH]1`, for which the result was inactive.

As for `CCN(CC)CCOc1ccc(C(=C(Cl)c2ccccc2)c2ccccc2)cc1`, the AC50 is 18.9 µM (active).

Consider `CCCCc1nc2cccnc2n1Cc1ccc(-c2ccccc2-c2nnn[nH]2)cc1`, for which the result was inactive.

`CC(C)c1cccc(C(C)C)c1`: the result was inactive.

Turning to `O=C1O[C@H]([C@H](O)CO)C(O)=C1O`, the outcome was inactive.

On to `O=[Si]=O`, for which the outcome was inactive.

For `CC(=O)O`, the outcome was inactive.

For the compound `CS(=O)(=O)c1ccc([C@@H](C[C@H]2CCC(=O)C2)C(=O)Nc2cnccn2)cc1Cl`, the result was inactive.

In the case of `CC(C)(O)c1ccc(CNC(=O)c2cccnc2Oc2ccc(F)cc2)cc1`, the result was inactive.

With `O=NO`, the outcome was inactive.

In the case of `CC(=O)O[C@]1(C(C)=O)CC[C@H]2[C@@H]3C=C(Cl)C4=CC(=O)[C@@H]5C[C@@H]5[C@]4(C)[C@H]3CC[C@@]21C`, the AC50 was 32.8 µM (active).

Regarding `CCCCC(CC)CO` (stereo unspecified), the result was inactive.

In the case of `COc1ccc(OC(F)(F)F)cc1CN[C@H]1CCCN[C@H]1c1ccccc1`, the result was inactive.

Regarding `CCc1nc(N)nc(N)c1-c1ccc(Cl)cc1`, the outcome was inactive.

In the case of `O=C1CCCCC1`, the result was inactive.

As for `O=C(O)CN(CC(=O)O)CC(=O)O`, the result was inactive.

Consider `CC(=O)OC1CC(C)OC(C)O1` (stereo unspecified), for which the outcome was inactive.

Consider `CCCC[C@H]1CN(CC2CCOCC2)C(=O)OC12CCN(C1(C)CCN(C(=O)c3c(C)ncnc3C)CC1)CC2`, for which the outcome was inactive.

Read-out in another assay: Monocyte Chemoattractant Protein-1 (MCP1), CCL2 (gene 6347)
The experiment in a line: BSK_3C_MCP1: BioMAP Diversity Plus: 3C Assay for Monocyte Chemoattractant Protein-1 (MCP1) Biomarker Activity (AID 2283017). As to conditions: primary human endothelial cells (HUVEC); actives raise or lower the signal. A digest of the protocol: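 Endothelial cells from human umbilical vein are dosed with chemical, cultured 24 h, then assayed for MCP-1 by ELISA; both increases and decreases are modelled against DMSO controls.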
Take `CN(C)C(=O)NC1(c2ccccc2)CCN(CCC[C@]2(c3ccc(Cl)c(Cl)c3)CCCN(C(=O)c3ccccc3)C2)CC1`: the AC50 is 7.06 µM (active).

On to `CCCCOC(=O)CCCCC(=O)OCCCC`, for which the result was inactive.

As to `C=CCCCCCCCCCCCC`, the outcome was inactive.

Consider `Nc1nc(Cl)nc2c1ncn2[C@H]1C[C@H](O)[C@@H](CO)O1`, for which the result was inactive.

On to `Cc1ccc(C(C)(C)C)c(O)c1`, for which the AC50 was 34.7 µM (active).

As for `Oc1ccccc1O`, the AC50 was 4.66 µM (active).

With `CCCCC(CC)COC(=O)CCCCCCCC(=O)OCC(CC)CCCC` (stereo unspecified), the outcome was inactive.

On to `CC(=O)[C@@]1(O)CC[C@H]2[C@@H]3CCC4=CC(=O)CC[C@]4(C)[C@H]3CC[C@@]21C`, for which the result was inactive.

As to `CCCCCCCCCCCCCCOS(=O)(=O)O`, the result was inactive.

In the case of `O=C(O)c1cccnc1`, the result was inactive.

For the compound `Nc1nc(=S)c2[nH]cnc2[nH]1`, the outcome was inactive.

Regarding `CCN(CC)CCOc1ccc(C(=C(Cl)c2ccccc2)c2ccccc2)cc1`, the AC50 is 11.6 µM (active).

`CCCCc1nc2cccnc2n1Cc1ccc(-c2ccccc2-c2nnn[nH]2)cc1`: the outcome was inactive.

Turning to `CC(C)c1cccc(C(C)C)c1`, the result was inactive.

With `O=C1O[C@H]([C@H](O)CO)C(O)=C1O`, the result was inactive.

Turning to `O=[Si]=O`, the result was inactive.

In the case of `CC(=O)O`, the result was inactive.

For `CS(=O)(=O)c1ccc([C@@H](C[C@H]2CCC(=O)C2)C(=O)Nc2cnccn2)cc1Cl`, the result was inactive.

As for `CC(C)(O)c1ccc(CNC(=O)c2cccnc2Oc2ccc(F)cc2)cc1`, the outcome was inactive.

Consider `O=NO`, for which the outcome was inactive.

Take `CC(=O)O[C@]1(C(C)=O)CC[C@H]2[C@@H]3C=C(Cl)C4=CC(=O)[C@@H]5C[C@@H]5[C@]4(C)[C@H]3CC[C@@]21C`: the outcome was inactive.

Turning to `CCCCC(CC)CO` (stereo unspecified), the result was inactive.

Turning to `COc1ccc(OC(F)(F)F)cc1CN[C@H]1CCCN[C@H]1c1ccccc1`, the AC50 was 20 µM (active).

Regarding `CCc1nc(N)nc(N)c1-c1ccc(Cl)cc1`, the outcome was inactive.

In the case of `O=C1CCCCC1`, the outcome was inactive.

`O=C(O)CN(CC(=O)O)CC(=O)O`: the result was inactive.

For `CC(=O)OC1CC(C)OC(C)O1` (stereo unspecified), the result was inactive.

Consider `COC(=O)[C@H]1[C@H]2C[C@@H]3c4[nH]c5cc(OC)ccc5c4CCN3C[C@H]2C[C@@H](OC(=O)c2cc(OC)c(OC)c(OC)c2)[C@@H]1OC`, for which the AC50 is 16.9 µM (active).

Regarding `CCCC[C@H]1CN(CC2CCOCC2)C(=O)OC12CCN(C1(C)CCN(C(=O)c3c(C)ncnc3C)CC1)CC2`, the result was inactive.
